Compounds with a hit are over-represented: about 2.9% of the library has one in this group of screens.
DRD3 agonist: activates the human D3 dopamine receptor. P35462. D3R DiscoveRx beta-arrestin cells, luminescence, 90 min. max activation, %. 0.58% of 410,000 active. AID 652048; in the data active = max activation above about 30%; note: 0% is about no effect
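Cells at 1500/well, incubated overnight, then treated with pinned compounds (dopamine as control) for 90 min at 37 degrees C. DiscoveRx reagent added for 30 - 60 minutes at room temperature; luminescence read.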
TSHR antagonist: blocks TSH signaling through the human TSH receptor | TSHR-expressing cells, TSH-stimulated cAMP HTRF, 2 h; hits give low values | activity change, negative = inhibition, % at 11.5 µM | AID 504810 | 0.2% of 330,000 active;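 active = activity change below a set negative limit, meaning inhibition stronger than a set level, cut at about -70% in these data; inconclusive = activity change between two set negative limits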; note: % is set by controls: 0 for no effect and ±100 for the full control effect
Target sequence (P16473 whole entry, looked up): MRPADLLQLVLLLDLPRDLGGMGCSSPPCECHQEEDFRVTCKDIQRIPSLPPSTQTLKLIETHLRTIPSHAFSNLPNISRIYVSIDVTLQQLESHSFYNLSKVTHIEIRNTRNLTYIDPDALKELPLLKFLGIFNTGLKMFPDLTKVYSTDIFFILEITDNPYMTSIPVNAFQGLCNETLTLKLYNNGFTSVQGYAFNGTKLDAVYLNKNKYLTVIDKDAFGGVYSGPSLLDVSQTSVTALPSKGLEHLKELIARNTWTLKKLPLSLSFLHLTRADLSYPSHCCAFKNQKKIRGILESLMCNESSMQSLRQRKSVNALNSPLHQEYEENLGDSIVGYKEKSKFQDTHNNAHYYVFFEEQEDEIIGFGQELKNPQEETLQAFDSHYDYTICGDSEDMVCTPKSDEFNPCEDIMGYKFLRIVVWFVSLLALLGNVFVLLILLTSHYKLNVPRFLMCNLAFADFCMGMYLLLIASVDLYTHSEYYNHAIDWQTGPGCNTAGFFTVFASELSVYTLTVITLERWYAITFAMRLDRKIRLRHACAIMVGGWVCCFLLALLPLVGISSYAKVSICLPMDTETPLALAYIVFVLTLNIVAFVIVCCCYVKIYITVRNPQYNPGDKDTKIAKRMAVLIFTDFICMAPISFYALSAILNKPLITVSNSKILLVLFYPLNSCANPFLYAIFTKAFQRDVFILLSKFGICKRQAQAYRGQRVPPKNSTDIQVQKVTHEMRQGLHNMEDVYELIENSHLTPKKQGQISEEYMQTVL
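Competitive HTRF cAMP read-out (cryptate anti-cAMP antibody, cAMP-d2; 30 min, room temperature) in freshly harvested TSHR cells. Compounds added before TSH at EC80 (4nM final), followed by 2 hours' incubation at 37 deg C.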
DRD3 antagonist: blocks the human D3 dopamine receptor | P35462 | D3R cells, DiscoveRx beta-arrestin luminescence, antagonist mode; hits give low values | max response, negative = inhibition, % | 2.5% of 360,000 active; in the data active = max response below about -50%; inconclusive = no clear call, values can overlap the other calls; note: % is set by controls: 0 for no effect and ±100 for the full control effect
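Cells expressing the human receptor were seeded at 1500 cells/well, incubated overnight at 37 degrees C in 5% CO2, then exposed to library compounds with dopamine controls for 90 minutes at 37 degrees C before luminescent detection.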
B2AR arrestin: recruits beta-arrestin to the human beta2-adrenergic receptor | P07550 | beta-arrestin recruitment to beta2AR, cell-based reporter | Potency, µM (doses to about 46.1 µM), without a hit: at the highest dose activation, most hits filed as activators | 0.02% of 330,000 active | AID 492947; active = well fitted activation curve with a large enough effect; inconclusive = small, poorly fitted or top-dose-only effect;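 note: potency is the fitted concentration of half-maximal effect; 0% = DMSO controls and full agonism = EC100 isoproterenol or metaproterenol; nearly all actives have a fitted effect of over 65% in size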
* marks the source's active call; other numbers are inactive results; ? = inconclusive; . = not tested or not shown.

SMILES	DRD3 agonist	TSHR antagonist	DRD3 antagonist	B2AR arrestin
CCC1CN(C(=O)Nc2cc(Cl)ccc2C(=O)OC)c2ccccc2S1 (stereo not given)	-14.1	.	.	.
COc1ccc2sc3ccccc3c(=O)c2c1	-3.3	-0.4	20.7	0.2%
CCOc1ccc(C(=O)NC2CC3CCCC(C2)N3Cc2ccccc2)cc1 (stereo not given)	-9.0	-3.1	-54.0*	0.0%
COc1ccc(S(=O)(=O)N2CCCCC2)cc1NC(=O)CN(C)C1CCCCC1	-3.7	-2.5	4.0	0.8%
COc1ccc(C(=O)NN=C2CCCC2)cc1OC	-19.1	-9.6	10.6	-0.4%
Cc1c(C(=O)Nc2ccncc2)oc2ccccc12	51.6*	-14.9	21.7	0.7%
CCc1nc(SC)ncc1C(=O)N1CCN(c2cc(C)ccc2C)CC1	-7.6	.	.	.
Cc1ccc(CCNC(=O)c2cc(S(=O)(=O)N3CCCC3)cn2C)cc1	-1.2	1.5	-145.2*	-0.2%
Cc1ccc(C)c(N(C)C(=O)c2cc3c(s2)-c2ccccc2OC3)c1	-6.2	.	.	.
CCn1nc(C(=O)Nc2ccc3nc(C)sc3c2)c2ccccc2c1=O	0.6	-6.4	-86.5*	0.1%
CC(CCc1ccccc1)NC(=O)CN(C)Cc1ccccc1F (stereo not given)	41.2*	-3.7	-0.9	0.4%
Cc1occc1C(=O)N1CCN(c2ccc(Cl)cc2)CC1	5.9	-1.4	17.9	-0.2%
COc1cc(/C=N/NC(N)=S)cc(Br)c1OCc1ccccc1F	-6.6	-1.7	-50.8*	-0.1%
CCc1ccc2oc(-c3ccc(NC(=O)c4cccc(Cl)c4Cl)cc3)nc2c1	5.7	.	.	.
N#Cc1cccc(C(c2nnnn2C2CCCC2)N2CCCCCC2)c1 (stereo not given)	-4.3	5.6	-53.7*	-0.3%
C=CCc1ccccc1OCC(O)CNC (stereo not given)	2.8	9.6	-64.5*	0.2%
COc1ccc(-n2sc3ccc(F)cc3c2=O)cc1	-42.6	-22.7	-55.4*	-0.6%
CCOc1ccc(/C(O)=C2/C(=O)C(=O)N(c3ncccn3)C2c2ccc(C)cc2)cc1 (stereo not given)	30.8*	-2.8	-21.2	0.5%
CCN(CC)c1ccc(C(=O)NNC(=O)CCNC(=O)c2ccccc2)cc1	-16.1	16.9	26.6	0.1%
CC(CC(=O)O)CC(=O)Nc1cc(C(F)(F)F)cc(C(F)(F)F)c1 (stereo not given)	-9.2	-5.5	1.2	-0.6%
O=S(=O)(Nc1ccc(F)c(Cl)c1)c1ccc(Br)s1	5.6	.	.	.
O=[N+]([O-])c1ccccc1S(=O)(=O)N1CCN(C2CCCC2)CC1	-26.8	6.4	-59.0*	-0.1%
CCn1c(=O)c(C(=O)Nc2nc3ccccc3[nH]2)c(O)c2ccccc21	4.2	?	-61.7*	0.0%
CC(C(=O)c1ccc(-c2ccccc2)cc1)[n+]1cccc(NC(=O)c2ccccc2)c1 (stereo not given)	-2.3	-0.5	5.6	-0.2%
COc1cc(NC(=O)Cn2c(SCc3ccc(F)cc3)nc3cccnc32)cc(OC)c1	-3.0	.	.	.
SMILES	DRD3 agonist	TSHR antagonist	DRD3 antagonist	B2AR arrestin
CCN(CC)CCSC(=O)C(c1ccccc1)c1ccccc1	-27.1	.	.	.
CCc1nc2nc(C)cc(Nc3ccc(Br)cc3F)n2n1	-2.6	.	.	.
COc1ccc(C(O)c2nc(-c3cccc(F)c3)cs2)cc1 (stereo not given)	6.7	.	14.4	.
CCOc1ccc(NC(=O)CSC2=Nc3ccccc3C3=NC(CC(=O)NCc4cccs4)C(=O)N23)cc1 (stereo not given)	0.7	.	.	.
Cc1c(C(=O)N2CCN(c3ccccn3)CC2)oc2c(F)cccc12	60.0*	-2.5	-12.2	0.1%
Cc1ccc(NC2=C(Cl)C(=O)c3ccccc3C2=O)cc1	-1.6	6.0	?	-0.3%
CC1(C(=O)Nc2ccc3c(c2)OCCO3)CCN1C(=O)C1(c2ccc(Cl)cc2)CCC1 (stereo not given)	72.5*	.	21.9	.
Cc1ccc(S(=O)(=O)CC(c2ccccc2)N2CCCCC2)cc1 (stereo not given)	-11.4	-12.0	-17.8	0.0%
O=C(CCn1c(=O)oc2ccccc21)N1CCN(c2ccccc2F)CC1	30.6*	-7.0	-9.2	-0.7%
COc1ccc(N2CCN(CCCn3c(=S)[nH]c4ccccc4c3=O)CC2)cc1	-2.7	5.8	-75.2*	-0.4%
O=C(NC1(C(F)(F)F)NC(=O)N(CC2CCCCC2)C1=O)c1ccco1 (stereo not given)	-2.7	-5.3	-51.1*	-0.9%
Cc1ccc(Cl)cc1N1CCN(C(=O)c2cc3c(=O)[nH]c4ccccc4c3n2C)CC1	70.8*	8.6	23.5	0.3%
CC1(C)CC(C(=O)Nc2ccccc2)C(=O)O1 (stereo not given)	11.7	.	-5.8	.
CCc1ccc(S(=O)(=O)/N=C2\C=CC(=O)c3ccccc32)cc1	.	19.6	.	0.4%
COC(=O)COc1ccc2c(-c3ccc(OC)cc3)cc(=O)oc2c1	-10.4	-19.1	-24.8	-0.1%
O=C(OCCCN1CCCC1)C1(c2ccccc2)CCCC1	-1.1	-2.4	-54.2*	-0.3%
CC(C)(C)c1ccc(C(=O)Nc2nnc(C3=COCCO3)o2)cc1	-14.4	3.7	-71.2*	-1.0%
Cc1ccc(Nc2nccc(N(C)c3ccc4c(C)n(C)nc4c3)n2)cc1S(N)(=O)=O	14.0	.	.	.
Cc1cccc(N2CCN(C(=O)c3ccoc3C)CC2)c1C	35.6*	-2.9	6.8	-0.2%
O=C(Nc1cccc(F)c1)N1CCC(n2c(=O)[nH]c3ccccc32)CC1	-38.3	-0.1	-18.9	-0.6%
CC(=O)NC1=C(NC2CCS(=O)(=O)C2)C(=O)c2ccccc2C1=O (stereo not given)	-14.8	18.1	-3.7	-1.5%
COc1ccc(N2CC(C)Cn3c2nc2c3c(=O)n(CCN3CCOCC3)c(=O)n2C)cc1 (stereo not given)	6.6	3.0	6.1	0.3%
C[C@@H]1CN([C@@H](C)CO)C(=O)Cc2cc(NC(=O)Nc3cccc4ccccc34)ccc2O[C@@H]1CN(C)Cc1ccc(C(F)(F)F)cc1	-33.1	-18.3	-61.0*	3.9%
CCC(c1nc2ccccc2[nH]1)n1c(-c2cccnc2)nc2ccccc21 (stereo not given)	-1.7	.	13.8	.
Cc1ccc(-c2csc(C(O)(c3ccccc3)C(F)(F)F)n2)cc1C (stereo not given)	-10.4	.	-27.3	.
Cc1cccc(NC(=O)CSc2nc3ccccc3nc2N2CC(C)OC(C)C2)c1 (stereo not given)	5.3	-0.6	20.4	-1.0%
O=[N+]([O-])c1ccc2n[nH]nc2c1	-5.4	10.6	-70.2*	0.0%
O=S(=O)(c1ccc(Cl)cc1)N1CCN(C2CCN(Cc3ccccc3)CC2)CC1	-11.9	6.3	-62.6*	-0.7%
COc1ccc2c(c1OC)CN1CCc3cc4c(cc3[C@@H]1[C@@H]2O)OCO4	-98.9	8.8	-117.3*	-2.0%

Screening results: PubChem BioAssay, National Center for Advancing Translational Sciences (NCATS)
